Test results taken from PubChem BioAssay (NCATS).
Results filed as inconclusive are left out. Activity calls are given as the source filed them. Calls come from the whole dose curve; as a rule, active = well fitted curve in the direction sought with a large enough effect; inconclusive = small, poorly fitted or top-dose-only effect, or another doubt; inactive = no such curve, though single readings can be large; an effect the other way counts as inactive or inconclusive.

What was measured:
[1] = MultiTox-Fluor Cytotoxicity Assay - LYMP1-001 - Dead Cells (AID 946)
How it was run: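 LYMP1-001 lymphoblastoid cells (2500/well) treated 16 h at 37 C. Dead-cell protease cleavage of bis-AAF-R110 read at Ex/Em 485/520. Normalized to DMSO and 15 uM tetraoctylammonium bromide; AC50 from Hill fits.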

[2] = MultiTox-Fluor Cytotoxicity Assay - LYMP1-001 - Live Cells (AID 947)
[3] = Cell Viability - LYMP1-002 - Assay at 16 hr (AID 948)
How it was run: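 In this qHTS, lymphoblastoid LYMP1-002 cells (human) receive compounds for 16 hr at 37 C. Viability is taken from CellTiter-Glo ATP luminescence, and AC50 derives from standard Hill fits.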

[4] = MultiTox-Fluor Cytotoxicity Assay - LYMP1-002 - Live Cells (AID 955)
How it was run: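 Read-out is live-cell protease activity (cell-permeant GF-AFC substrate, fluorescence Ex/Em=405/510), where a decrease indicates acute toxicity. Human lymphoblastoid cells were treated 16 hours at 37 C in a concentration series, and AC50 values came from standard Hill modelling.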

[5] = MultiTox-Fluor Cytotoxicity Assay - LYMP1-002 - Dead Cells (AID 960); note: nearly all actives have a fitted effect of over 60% in size
How it was run: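 LYMP1-002 cells 2500/well; 5 hr 37 C pre-incubation; compound 16 hr 37 C; MultiTox-Fluor reagent 60 min RT; dead-cell fluor Ex/Em 485/520. Norm. to DMSO (0%) vs 15 uM tetraoctylammonium bromide (100%); Hill AC50.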

[6] = MultiTox-Fluor Cytotoxicity Assay - LYMP1-003 - Live Cells (AID 962);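 note: cytotoxic hits lower the live-cell protease signal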
How it was run: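 qHTS, 1536-well; 2500 cells/well LYMP1-003; 5 hr 37 C settle; cpd 16 hr 37 C; MultiTox-Fluor reagent 60 min RT; live-cell protease fluor. 405/510; Hill-fit AC50; tetraoctylammonium bromide pos. ctrl.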

[7] = Cell Viability - LYMP1-003 - Assay at 24 hr (AID 963)
How it was run: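 Cells seeded at 2500/well, 5 hr at 37 C; compounds added; 24 hr at 37 C; CellTiter-Glo added, 30 min room temperature; luminescence read. Decrease in ATP taken as cytotoxicity, AC50 from Hill modelling.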

[8] = Cell Viability - LYMP1-003 - Assay at 40 hr (AID 964); note: series mostly up to about 92 µM; nearly all actives have a fitted effect of over 60% in size
How it was run: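 Cells were seeded at 2500 per well and incubated 5 hr at 37 C. Compounds were added across a concentration series and left 40 hr at 37 C. CellTiter-Glo was added for 30 min at room temperature before luminescence reading.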

[9] = Cell Viability - LYMP2-004 (AID 966); note: nearly all actives have a fitted effect of over 65% in size
How it was run: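 Cells seeded 2500/well, rested 5 hr at 37 C, dosed across a concentration series, incubated 24 hr at 37 C, then CellTiter-Glo added for 30 min at room temperature and luminescence read. Hill fitting gave AC50.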

[10] = Cell Viability - LYMP2-005 (AID 967); note: series mostly up to about 92 µM
How it was run: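 Luciferase-based ATP quantitation served as the viability measure in human lymphoblastoid LYMP2-005 cells exposed to test compounds for 24 h at 37 C in complete culture medium. Potency (AC50) was obtained by fitting concentration-response curves with the Hill equation.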

[11] = Cell Viability - LYMP2-009 (AID 968); note: series mostly up to about 92 µM; nearly all actives have a fitted effect of over 55% in size
[12] = Cell Viability - LYMP2-011 (AID 969); note: nearly all actives have a fitted effect of over 60% in size
How it was run: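 2500 cells/well, 5 hr 37 C; compound added, 24 hr 37 C; CellTiter-Glo 30 min RT; luminescence. qHTS concentration-response, Hill-equation AC50. Tetraoctylammonium bromide positive control.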

[13] = Cell Viability - LYMP2-013 (AID 970); note: series mostly up to about 92 µM; nearly all actives have a fitted effect of over 55% in size
How it was run: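 qHTS; 2500 lymphoblastoid cells/well; 5 hr 37 C settle; cpd 24 hr 37 C; CellTiter-Glo, 30 min RT; luminescence. AC50 = Hill fit.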

[14] = Cell Viability - LYMP2-015 (AID 971); note: nearly all actives have a fitted effect of over 55% in size
How it was run: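 Luminescent ATP read-out (CellTiter-Glo) served as the viability measure after lymphoblastoid cells were exposed to compounds for 24 hours at 37 C. Concentration-response data were fitted with the Hill equation to give AC50.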

[15] = Cell Viability - LYMP2-017 (AID 972); note: series mostly up to about 92 µM; nearly all actives have a fitted effect of over 55% in size
How it was run: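 2500 cells/well, 5 h 37 C; cpd 24 h 37 C in complete medium; CellTiter-Glo, 30 min RT; luminescence (ATP). AC50 via Hill fit, qHTS.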

[16] = Cell Viability - LYMP2-019 (AID 973); note: nearly all actives have a fitted effect of over 55% in size
How it was run: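 Luminescent ATP read-out (CellTiter-Glo, 30 min room temperature) served as the viability measure after 24 hr treatment of lymphoblastoid cells at 37 C. Concentration-response data were fitted to the Hill equation for AC50.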

[17] = Cell Viability - LYMP2-021 (AID 974)
How it was run: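 Plate 2500 lymphoblastoid cells per well and incubate 5 hr at 37 C. Add compounds over a concentration range and incubate 24 hr at 37 C. Add CellTiter-Glo, wait 30 min at room temperature, read luminescence.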

[18] = Cell Viability - LYMP2-023 (AID 975)
How it was run: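 2500 cells/well, 5 hr 37 C; cpd 24 hr 37 C; CellTiter-Glo, 30 min RT; luminescence. qHTS conc-response, Hill fit -> AC50. Pos ctrl tetraoctylammonium bromide.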

[19] = Cell Viability - LYMP2-003 (AID 965);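 note: cells exposed to compounds for 24 h before reading; nearly all actives have a fitted effect of over 50% in size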
How it was run: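 qHTS, human lymphoblastoid line, 2500 cells/well, complete medium. 24 h drug, 37 C. ATP-based luminescent readout; Hill-fit AC50.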

[20] = MultiTox-Fluor Cytotoxicity Assay - LYMP1-003 - Dead Cells (AID 961); note: nearly all actives have a fitted effect of over 70% in size
How it was run: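 LYMP1-003 human lymphoblastoid cells (2500/well) exposed to compound 16 h at 37 C in complete medium; dead-cell protease read with bis-AAF-R110 fluorescence (Ex/Em 485/520) after 60 min at room temperature. Normalized to DMSO and 15 uM tetraoctylammonium bromide; AC50 from Hill fit.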

Measured: Potency

O=[N+]([O-])c1ccc(Cl)cc1Cl
not listed: [19] | [20]
inactive: all other assays above

COC(=O)CCC(=O)OC
not listed: [6] | [20]
inactive: all other assays above

CCN(C(=O)N(CC)c1ccccc1)c1ccccc1
not listed: [20]
inactive: all other assays above

Cc1c(N)cccc1N
not listed: [6] | [10]
inactive: all other assays above

Cc1cc(C)cc(O)c1
not listed: [13] | [20]
inactive: all other assays above

CC(=C/C=C/C(C)=C/C=C/C=C(C)/C=C/C=C(C)/C=C/C(=O)O)/C=C/C(=O)O
not listed: [16] | [20]
inactive: all other assays above

c1ccc2[nH]cnc2c1
not listed: [6] | [13]
inactive: all other assays above

CC(O)CC(C)O (centres undefined)
not listed: [5] | [16]
inactive: all other assays above

CCCCC(CC)CNCC(CC)CCCC (centres undefined)
not listed: [6] | [10] | [14]
inactive: all other assays above

CC(C)C(C)C
not listed: [10] | [13] | [16] | [20]
inactive: all other assays above

CCCCCCCCC/C=C/CC1CC(=O)OC1=O (centres undefined)
not listed: [5] | [11]
inactive: all other assays above

O=C1OC(=O)c2cc([N+](=O)[O-])ccc21
not listed: [10] | [20]
inactive: all other assays above

Nc1ccc(F)cc1F
not listed: [5] | [17]
inactive: all other assays above

FC(F)(F)c1ccccc1Cl
not listed: [5] | [16]
inactive: all other assays above

c1ccc2c(c1)Oc1ccccc1S2
not listed: [9] | [10] | [20]
inactive: all other assays above

Clc1cc(Cl)cc(Cl)c1
not listed: [20]
inactive: all other assays above

CCCCCO
not listed: [14] | [20]
inactive: all other assays above

O=C1OC(=O)c2c(Cl)c(Cl)c(Cl)c(Cl)c21
not listed: [5] | [10] | [11] | [16]
inactive: all other assays above

NC(=O)NC(N)=O
not listed: [6] | [13]
inactive: all other assays above

c1ccc(Nc2ccccc2)cc1
not listed: [6] | [14] | [19]
inactive: all other assays above

CCCOCC(C)O (centres undefined)
not listed: [6] | [10] | [15] | [17]
inactive: all other assays above

O=C(O)CN(CC(=O)O)CC(=O)O
not listed: [5] | [16]
inactive: all other assays above

NC(=O)c1ccccc1[N+](=O)[O-]
not listed: [6] | [10] | [14] | [20]
inactive: all other assays above

CNc1ccc([N+](=O)[O-])cc1
not listed: [5] | [13] | [17]
inactive: all other assays above

Nc1cccc([N+](=O)[O-])c1
not listed: [6] | [9] | [14]
inactive: all other assays above

O=C(Cl)c1cccc([N+](=O)[O-])c1
not listed: [6] | [10]
inactive: all other assays above

C[C@@H]1CC2(OC3C[C@@]4(C)C5=CC[C@H]6C(C)(C)C(O[C@@H]7OC[C@@H](O)[C@H](O)[C@H]7O)CC[C@@]67C[C@@]57CC[C@]4(C)C31)OC(O)C1(C)OC21 (some centres undefined)
not listed: [5]
inactive: all other assays above

O=[N+]([O-])c1ccccc1CCO
not listed: [10] | [20]
inactive: all other assays above

O=C(O)c1ccccc1[N+](=O)[O-]
not listed: [5]
inactive: all other assays above

Cc1cccc(C)c1[N+](=O)[O-]
not listed: [6] | [20]
inactive: all other assays above

c1ccc2c(c1)ccc1ncccc12
not listed: [5]
inactive: all other assays above

BrC/C=C/CBr
not listed: [20]
inactive: all other assays above

CCCC(C)CO (centres undefined)
not listed: [11] | [13] | [20]
inactive: all other assays above

Cc1cccc2cccnc12
not listed: [6] | [19]
inactive: all other assays above
